# Reference: PubChem BioAssay (NCATS)
# Where “and” joins values, the source holds several entries; their conditions need not be identical. Identical values can stand only once. Results filed as inconclusive are left out. Where a call stands in place of a potency, no number is given. Values without a mark were called inactive. Calls of active or inactive are those of the source. Calls follow the shape of the dose curve; as a rule, active = well fitted curve in the direction sought with a large enough effect; inconclusive = small, poorly fitted or top-dose-only effect, or another doubt; inactive = no such curve, though single readings can be large; an effect the other way counts as inactive or inconclusive. Bridge positions count the residues as written; N and C are the ends. Square brackets hold non-standard residues; d marks the D form. Peptide text beside a SMILES is read from it. * marks the point of attachment. ξ: configuration not given here. Octanoyl(6-Me) = CCC(C)CCCCC(=O)*; ξThr(3R) = C[C@@H](O)C(N)C(=O)O; dDab = NCC[C@@H](N)C(=O)O; Dab = NCC[C@H](N)C(=O)O
# What was measured:
# [1] = Viability qHTS for spleen associated tyrosine kinase inhibitor (SYKi) naive MV4-11 cells (AID 1963823); conditions: MV4-11 AML viability, CellTiter-Glo luminescence, 72 h; series mostly up to 45 µM; also: nearly all actives have a fitted effect of over 40% in size
# Summary of the method: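 SYK inhibitor-naive MV4-11 cells, 500 per well, exposed to compounds for 72 hr at 37 C, 5% CO2. Viability read as CellTiter-Glo luminescence after 10 min at room temperature.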
# [2] = Viability qHTS for spleen associated tyrosine kinase inhibitor (SYKi) drug resistant MV4-11 cells (AID 1963824); conditions: SYKi-resistant MV4-11 viability, CellTiter-Glo, 72 h; series mostly up to 45 µM; also: nearly all actives have a fitted effect of over 35% in size
# Summary of the method: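 SYK inhibitor-resistant MV4-11 AML cells, 500 per well, added to predispensed compounds and incubated 72 hr at 37 C, 5% CO2. Viability measured by CellTiter-Glo luminescence after 10 min at room temperature.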
# [3] = Quantitative highthroughput screen to assess conditional lethalithy of NOMO1 cells grown in RPMI1640 with untreated serum (RPMI+s) (AID 1963876); conditions: NOMO1 AML cells in RPMI+serum, CellTiter-Glo viability, 48 h; series mostly up to 45.8 µM; also: nearly all actives have a fitted effect of over 35% in size
# Summary of the method: (§1)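 Each medium arm—HPLM with 10% dialyzed FBS, or RPMI1640 with 5 mM glucose and 10% untreated or dialyzed FBS—was screened against an 11-point, 3-fold compound titration for 48 h at 37 °C, with CellTiter-Glo luminescence as endpoint.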
# [4] = Quantitative highthroughput screen to assess conditional lethalithy of NOMO1 cells grown in RPMI1640 with dialyzed fetal bovine serum (RPMI+ds) (AID 1963877); conditions: NOMO1 in RPMI+dialyzed FBS viability, ATP luminescence, 48 h; series mostly up to 45.8 µM; also: nearly all actives have a fitted effect of over 30% in size
# Summary of the method: as §1
# [5] = Quantitative highthroughput screen to assess conditional lethalithy of NOMO1 cells grown in Human Plasma-Like Medium with dialyzed fetal bovine serum (HPLM+ds) (AID 1963878); conditions: NOMO1 AML cells in HPLM+ds, CellTiter-Glo viability, 48 h; series mostly up to 45.8 µM; also: nearly all actives have a fitted effect of over 35% in size
# Summary of the method: as §1
# [6] = Quantitative highthroughput screen to assess conditional lethalithy of P12 Ichikawa cells grown in RPMI1640 with dialyzed fetal bovine serum (RPMI+ds) (AID 1963880); conditions: ATP luminescence, 48 h; Potency: P12-Ichikawa viability; series mostly up to 45.8 µM; also: nearly all actives have a fitted effect of over 35% in size
# Summary of the method: as §1
# [7] = Quantitative highthroughput screen to assess conditional lethalithy of P12 Ichikawa cells grown in RPMI1640 with untreated serum (RPMI+s) (AID 1963881); conditions: ATP luminescence, 48 h; Potency: viability; series mostly up to 45.8 µM; also: nearly all actives have a fitted effect of over 35% in size
# Summary of the method: as §1
# [8] = Cellular viability qHTS for adrenocortical cancer (ACC) cell line SW-13 (AID 1963989); conditions: SW-13 ACC cells viability, CellTiter-Glo, 48 h; activity (max response): stronger effect = lower value; also: nearly all actives have a fitted effect of over 65% in size;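 as to activity (max response): cells grown in serum-free medium with ITS supplement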
# Summary of the method: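 48 h treatment, SW-13 in ITS/DMEM serum-free; doses up to 46 uM; readout CellTiter-Glo luminescence; curve fit four-parameter logistic.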
# [9] = Cellular viability qHTS for adrenocortical cancer (ACC) cell line NCI-H295R (AID 1963990); conditions: CellTiter-Glo ATP luminescence, 48 h; series mostly up to 46.1 µM; also: nearly all actives have a fitted effect of over 60% in size
# Summary of the method: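 Compound titrations (up to 46 uM final) are applied to NCI-H295R cultures for 48 h at 37C. Viable cell number is estimated by CellTiter-Glo signal, normalised to DMSO and doxorubicin controls.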
# [10] = Quantitative highthroughput screen to assess conditional lethalithy of SEM cells grown in Human Plasma-Like Medium with dialyzed fetal bovine serum (HPLM+ds) (AID 1963882); conditions: SEM B-ALL cells in HPLM+ds, CellTiter-Glo viability, 48 h; series mostly up to 45.8 µM; also: nearly all actives have a fitted effect of over 35% in size
# Summary of the method: as §1
# [11] = Quantitative highthroughput screen to assess conditional lethalithy of SEM cells grown in RPMI1640 with unreated serum (RPMI+s) (AID 1963883); conditions: SEM B-ALL cells, CellTiter-Glo viability, 48 h; series mostly up to 45.8 µM; also: nearly all actives have a fitted effect of over 35% in size
# Summary of the method: as §1
# [12] = Quantitative highthroughput screen to assess conditional lethalithy of SEM cells grown in RPMI1640 with dialyzed fetal bovine serum (RPMI+ds) (AID 1963884); conditions: SEM B-ALL cells, RPMI+dialyzed FBS, CellTiter-Glo viability, 48 h; series mostly up to 45.8 µM; also: nearly all actives have a fitted effect of over 35% in size
# Summary of the method: as §1
# Potency is read from the fitted curve at half-maximal effect.
SMILES,Potency [1],Potency [2],Potency [3],Potency [4],Potency [5],Potency [6],Potency [7],activity (max response) [8] [%],Potency [9],Potency [10],Potency [11],Potency [12],Potency [8]
c1ccc2c(Oc3nc(Nc4ccc(N5CCOCC5)cc4)c4ncn(C5CCCCC5)c4n3)cccc2c1,1.84 µM (active) and 2.35 µM (active),1.84 µM (active) and 4.17 µM (active),inactive,inactive,inactive,inactive,inactive,-10,inactive,–,–,–,–
CCOC(=O)c1ccc(C#Cc2ccc3c(c2)C(C)(C)CCS3)nc1,5.25 µM (active),3.76 µM (active),inactive,inactive,inactive,inactive,inactive,-8.69,inactive,inactive,inactive,inactive,–
C[C@@H](NC(=O)c1ncnc(N)c1Cl)c1ncc(C(=O)Nc2cc(C(F)(F)F)c(Cl)cn2)s1,9.2 µM (active),16.6 µM (active),inactive,inactive,16600 nM (active),–,inactive,–,–,inactive,inactive,inactive,20 µM (active)
CC(C)C[C@H](NC(=O)[C@H](CCc1ccccc1)NC(=O)CN1CCOCC1)C(=O)N[C@@H](Cc1ccccc1)C(=O)N[C@@H](CC(C)C)C(=O)[C@@]1(C)CO1,0.003 µM (active),10.6 nM (active) and 4.7 nM (active),37.2 nM (active),37.2 nM (active),37.2 nM (active),23.5 nM (active),20.9 nM (active),–,65.1 nM (active) and 63.1 nM (active),13.2 nM (active),8.3 nM (active),13.2 nM (active),103 nM (active) and 112 nM (active)
COC(=O)N[C@H](C(=O)N[C@@H](Cc1ccccc1)[C@@H](O)CN(Cc1ccc(-c2ccccn2)cc1)NC(=O)[C@@H](NC(=O)OC)C(C)(C)C)C(C)(C)C,inactive,inactive,inactive,inactive,inactive,–,inactive,-5.43,inactive,inactive,inactive,inactive,–
CCC(C)CCCCC(=O)N[C@@H](CCN)C(=O)NC(C(=O)N[C@H](CCN)C(=O)N[C@@H]1CCNC(=O)C([C@@H](C)O)NC(=O)[C@@H](CCN)NC(=O)[C@@H](CCN)NC(=O)[C@@H](CC(C)C)NC(=O)[C@H](Cc2ccccc2)NC(=O)[C@H](CCN)NC1=O)[C@@H](C)O (stereo partly drawn) ({Octanoyl(6-Me)}-[Dab][ξThr(3R)][dDab][dDab][Dab]F[dL][dDab][dDab][ξThr(3R)]; lactam 4-C),inactive,inactive,inactive,inactive,inactive,inactive,inactive,3.16,inactive,inactive,inactive,inactive,–
Cc1ccc(CN2CCNCC2)cc1NC(=O)CNc1ccc(F)c(F)c1,inactive,inactive,inactive,inactive,inactive,inactive,inactive,11.8,inactive,inactive,–,inactive,–
COc1ccc(-c2oc3c(CC=C(C)C)c(O)cc(O)c3c(=O)c2O)cc1,8.33 µM (active),13.2 µM (active),inactive,inactive,inactive,inactive,–,-11,inactive,inactive,inactive,inactive,–
CC(C)C[C@H](NC(=O)[C@H](Cc1ccccc1)NC(=O)c1cnccn1)B(O)O,0.0132 µM (active),9.4 nM (active) and 11.8 nM (active),46.9 nM (active),46.9 nM (active),46.9 nM (active),37.2 nM (active),37.2 nM (active),–,8.2 nM (active) and 35.5 nM (active),20.9 nM (active),18.7 nM (active),16.6 nM (active),20.6 nM (active) and 79.4 nM (active)
Cc1cc([C@@H](C)Nc2ccccc2C(=O)O)c2nc(N3CCOCC3)cc(=O)n2c1,5.01 µM (active) and 5.25 µM (active),7.08 µM (active) and 5.25 µM (active),13600 nM (active),12100 nM (active),8550 nM (active),–,–,–,–,13600 nM (active),10800 nM (active),9590 nM (active),–
NC[C@H]1O[C@H](O[C@@H]2[C@@H](O)[C@@H](O[C@H]3O[C@H](CO)[C@@H](O)[C@H](N)[C@@H]3O)[C@H](N)C[C@@H]2N)[C@H](O)[C@@H](O)[C@H]1O,1.05 µM (active),inactive,inactive,inactive,inactive,inactive,inactive,12.9,inactive,inactive,inactive,–,–
